For part of these data: Entries with a potency or affinity are not part of this list.

The test system of one test is Staphylococcus aureus. Put plainly: Antibacterial activity against Staphylococcus aureus MRSA ATCC 43300 (CO-ADD:GP_020); MIC in CAMBH media using NBS plates, by Resazurin F(560/590). The class given is functional. As to conditions: Concentration 20 uM, ASSAY_TEST Inhibition of Bacterial Growth, detection method Resazurin, Fluorescence (ex560/em590), MEDIA CAMHB, plate type 384well, CORNING #3640, time 18 hr.

In a further test the test system is Acinetobacter baumannii. Description: Antibacterial activity against Acinetobacter baumannii ATCC 19606 (CO-ADD:GN_034); MIC in CAMBH media using NBS plates, by Resazurin F(560/590). The class given is functional. The conditions noted are these: Concentration 20 uM, ASSAY_TEST Inhibition of Bacterial Growth, detection method Resazurin, Fluorescence (ex560/em590), MEDIA CAMHB, plate type 384well, CORNING #3640, time 18 hr. A general note: Resazurin is reduced to fluorescent resorufin, in cell work by metabolically active cells.

The next test deals with Escherichia coli. Put plainly: Antibacterial activity against Escherichia coli ATCC 25922 (CO-ADD:GN_001); MIC in CAMBH media using NBS plates, by Resazurin F(560/590). Format: functional. As to conditions: Concentration 20 uM, ASSAY_TEST Inhibition of Bacterial Growth, detection method Resazurin, Fluorescence (ex560/em590), MEDIA CAMHB, plate type 384well, CORNING #3640, time 18 hr.

The subject of a further test is Klebsiella pneumoniae. The conditions noted are these: Concentration 20 uM; ASSAY_TEST Inhibition of Bacterial Growth; detection method Absorption (OD600); MEDIA CAMHB; plate type 384well; NBS; CORNING #3640; time 18 hr.
The next test concerns Candida albicans. The conditions noted are these: 20 µM.
Another test has as its system Cryptococcus neoformans. As to conditions: Concentration 20 uM; ASSAY_TEST Inhibition of Fungal Growth; detection method Resazurin; Absorption (OD600-OD570); plate type 384well; NBS; CORNING #3640.

By Inhibition is commonly meant the drop in the measured response relative to a control, in per cent. `CCn1c(=O)n(C)c2c(=O)n(C)c(=O)n(C)c21`: the Inhibition with Staphylococcus aureus was -2%; in the test with Acinetobacter baumannii, -10.53%; with Escherichia coli it was 11.39%; with Klebsiella pneumoniae it was 6.07%; in the test with Candida albicans it was -0.98%; with Cryptococcus neoformans, -11.25%.
On to `CC(C)(C)c1ccc(C(=O)N2CCOC23CCCCC3)cc1`, for which the Inhibition is 6.69% with Staphylococcus aureus; 7.06% with Acinetobacter baumannii; 4.56% in the test with Escherichia coli; 2.74% in the test with Klebsiella pneumoniae; 2.86% with Candida albicans; -8.62% with Cryptococcus neoformans.
Regarding `Oc1cc(-n2cccn2)c(O)cc1-n1cccn1`, the Inhibition in the test on Staphylococcus aureus was 6.47%; with Acinetobacter baumannii, 8.87%; in the test on Escherichia coli, -3.84%; in the test with Klebsiella pneumoniae, 16.86%; in the test on Candida albicans it was 25.5%; in the test with Cryptococcus neoformans, -4.6%.
On to `O=C(CCl)NC1(C(=O)O)CCCC1`, for which the Inhibition in the test on Staphylococcus aureus is -0.81%; in the test on Acinetobacter baumannii, 16.39%; with Escherichia coli it was -6.53%; with Klebsiella pneumoniae, 9.23%; in the test with Candida albicans, 6.58%; in the test on Cryptococcus neoformans, -2.6%.
As to `CCOC(=O)Nc1c(Cl)n(C)c(=O)n(C)c1=O`, the Inhibition in the test with Staphylococcus aureus is -8.24%; in the test with Acinetobacter baumannii, 9.75%; in the test on Escherichia coli it was -16.55%; with Klebsiella pneumoniae it was 17.7%; in the test on Candida albicans, 6.3%; in the test on Cryptococcus neoformans, 20.83%.
For `COc1ccc(C(=S)N2CCN(c3cccc(Cl)c3)CC2)cc1`, the Inhibition is 13.14% in the test with Staphylococcus aureus; 2% in the test with Acinetobacter baumannii; 3.07% with Escherichia coli; 17.03% in the test on Klebsiella pneumoniae; 9.51% in the test with Candida albicans; -10.07% with Cryptococcus neoformans.
With `COc1ccc(C2=NC(=O)NC2c2ccc(OC)cc2)cc1` (configuration not stated), the Inhibition in the test on Staphylococcus aureus is 6.62%; in the test with Acinetobacter baumannii it was 10.45%; with Escherichia coli, -0.66%; in the test on Klebsiella pneumoniae, 17.66%; in the test on Candida albicans, 6.15%; with Cryptococcus neoformans, -4.19%.
Take `CC(=O)Oc1ccc(OC(C)=O)c2c1CC1(C)OC1(C)C2` (configuration not stated): the Inhibition is 13.73% with Staphylococcus aureus; 5.72% with Acinetobacter baumannii; 3.36% with Escherichia coli; 9.63% with Klebsiella pneumoniae; -0.12% with Candida albicans; -11.66% in the test on Cryptococcus neoformans.
Regarding `O=C(O)c1ccc(N2CCCCC2)cc1O`, the Inhibition in the test on Staphylococcus aureus was 7.99%; with Acinetobacter baumannii, -7.54%; in the test on Escherichia coli, 7.11%; in the test on Klebsiella pneumoniae it was 12.65%; with Candida albicans, 8.64%; with Cryptococcus neoformans it was -11.23%.
`NC(=O)c1ccccc1OCC(=O)Nc1ccc(Cl)c(Cl)c1`: the Inhibition in the test with Staphylococcus aureus was 5.21%; in the test with Acinetobacter baumannii, -16.17%; in the test on Escherichia coli, 19.19%; with Klebsiella pneumoniae it was 9.46%; in the test with Candida albicans, 4.37%; with Cryptococcus neoformans, -18.28%.
As for `Oc1ccccc1-n1c(-c2ccccc2)ccc1-c1ccccc1`, the Inhibition is 3.47% with Staphylococcus aureus; 1.43% with Acinetobacter baumannii; 1.29% in the test on Escherichia coli; 19.15% in the test with Klebsiella pneumoniae; 11.1% in the test with Candida albicans; -2.48% in the test with Cryptococcus neoformans.
For the compound `Nc1ccnn1-c1ccccc1`, the Inhibition with Staphylococcus aureus was 7.55%; in the test on Acinetobacter baumannii it was -6.56%; in the test on Escherichia coli, 2.95%; with Klebsiella pneumoniae, 26.2%; with Candida albicans, 2.01%; in the test on Cryptococcus neoformans it was -2.01%.
Turning to `Clc1nc2nc3n(c2nc1Cl)CCC3`, the Inhibition in the test with Staphylococcus aureus is 9.08%; in the test on Acinetobacter baumannii, 6.51%; in the test with Escherichia coli, 0.57%; in the test on Klebsiella pneumoniae, 2.17%; with Candida albicans, 3.01%; with Cryptococcus neoformans it was -9.39%.
As for `O=C(Nc1ccsn1)c1ccc(Cl)cc1Cl`, the Inhibition in the test with Staphylococcus aureus is 2.74%; in the test on Acinetobacter baumannii, -9.67%; in the test on Escherichia coli, 7.73%; with Klebsiella pneumoniae, 13.89%; with Candida albicans, 3.31%; with Cryptococcus neoformans, 7.18%.
In the case of `CSc1nc(O)cc(Cl)n1`, the Inhibition in the test on Staphylococcus aureus is -1.6%; in the test with Acinetobacter baumannii, -4.84%; with Escherichia coli, 7.44%; with Klebsiella pneumoniae it was 11.43%; in the test on Candida albicans, 2.04%; with Cryptococcus neoformans, -0.01%.
For the compound `C#CCOCC1CN(c2ccccc2)C(=O)O1` (configuration not stated), the Inhibition in the test with Staphylococcus aureus was -1.12%; with Acinetobacter baumannii, 12.08%; in the test with Escherichia coli it was 6.4%; with Klebsiella pneumoniae it was 9.96%; in the test on Candida albicans, 6.35%; with Cryptococcus neoformans it was -15.19%.
Take `Sc1nc2c[nH]c(S)nc-2n1`: the Inhibition was 21.94% with Staphylococcus aureus; -11.86% in the test with Acinetobacter baumannii; 14.36% with Escherichia coli; 15.98% with Klebsiella pneumoniae; 5.35% in the test with Candida albicans; -7.36% with Cryptococcus neoformans.
As for `O=C1CSCc2nc3ccccc3n21`, the Inhibition was 4.29% in the test on Staphylococcus aureus; -8.34% in the test with Acinetobacter baumannii; 5.14% in the test with Escherichia coli; 18.88% with Klebsiella pneumoniae; 1.65% in the test on Candida albicans; -7.32% in the test with Cryptococcus neoformans.
With `CCCNC(=O)c1ccc(S(N)(=O)=O)cc1`, the Inhibition with Staphylococcus aureus was 24.95%; in the test with Acinetobacter baumannii, -15.44%; with Escherichia coli, 7.13%; in the test with Klebsiella pneumoniae, 13.6%; in the test on Candida albicans, -0.57%; in the test on Cryptococcus neoformans, -5.61%.
Turning to `N#CC1C=Cc2c(ccc3ccccc23)N1C(=O)c1ccccc1` (configuration not stated), the Inhibition in the test on Staphylococcus aureus was 29.76%; with Acinetobacter baumannii it was -9.2%; with Escherichia coli, 7.35%; with Klebsiella pneumoniae, 24.48%; in the test with Candida albicans, 11.9%; in the test with Cryptococcus neoformans, 2.44%.
Turning to `COc1cc(-c2ccc(Nc3ccccc3C(=O)O)c(OC)c2)ccc1Nc1ccccc1C(=O)O`, the Inhibition with Staphylococcus aureus was 0.05%; in the test with Acinetobacter baumannii, 8.67%; in the test on Escherichia coli, 4.59%; in the test on Klebsiella pneumoniae it was -0.01%; in the test with Candida albicans it was -0.13%; in the test with Cryptococcus neoformans it was -0.24%.
On to `c1ccc(-c2nnc(-c3ccccn3)s2)nc1`, for which the Inhibition in the test with Staphylococcus aureus was 3.28%; in the test on Acinetobacter baumannii it was -18.69%; in the test on Escherichia coli, 9.86%; in the test with Klebsiella pneumoniae, 4.63%; with Candida albicans, 4.16%; in the test with Cryptococcus neoformans it was -18.42%.

For the origin of these results see ChEMBL document CHEMBL4296182, “CO-ADD screening of NIH NCI Diversity Set V”.
